Of roughly 7,900 targets only a part is listed; those with a hit were picked by preference. About 0.6% of all pairs of compound and target were hits. Values without a mark were called inactive.
Columns and labels:
Test in all cases: log2 fold change, soluble protein after heating vs DMSO (PISA); higher = thermal stabilisation; K562 cells, 10 uM, 30 min; active = over 0.2 and 3.5 SD of the protein, either way, in both replicates (recomputed)
IRAK-1-4 Inhibitor I = compound: C1COCCN1CCN2C3=CC=CC=C3N=C2NC(=O)C4=CC(=CC=C4)[N+](=O)[O-] [IRAK-1-4 Inhibitor I]
Procedure, shortened: (§1)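 Thermal stability values are relative to control samples and come from duplicates. They are expressed as log2 fold changes. For measurement, K562 cells (2×10^6 cells/mL) received 10 μM compound for 30 min, and aliquots were heated for 3 min over 48°C-58°C, pooled, and extracted at 4°C in PBS with 0.5% NP-40. Soluble protein, the supernatant after 21,000xg for 90 min, was quantified by TMTpro 16plex LC-MS/MS with equalised channel sums.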

ibrutinib = compound: C=CC(=O)N1CCC[C@@H](n2nc(-c3ccc(Oc4ccccc4)cc3)c3c(N)ncnc32)C1 [ibrutinib]
Procedure, shortened: as §1

[1] = compound: CC(=O)c1cnc2ccc(-c3cc(Cl)c(O)c(Cl)c3)nc2c1N[C@H]1CC[C@H](CN(C)C)CC1
Procedure, shortened: as §1

ralimetinib = compound: CC(C)(C)Cn1c(N)nc2ccc(-c3[nH]c(C(C)(C)C)nc3-c3ccc(F)cc3)nc21 [ralimetinib]
Procedure, shortened: as §1

[2] = compound: CC(C)(O)CC(=O)NCCn1ccc2ncnc(Nc3ccc(Oc4cccc(C(F)(F)F)c4)c(Cl)c3)c21
Procedure, shortened: as §1

[3] = compound: CC(C)C1=C2N=C(C=C(N2N=C1)NCC3=CC=CC=C3)NCCCCCCN
Procedure, shortened: as §1

[4] = compound: CC(C)C[C@@H](C=O)NC(=O)[C@H](CC(C)C)NC(=O)[C@H](CC(C)C)NC(=O)OCc1ccccc1
Procedure, shortened: as §1

pinometostat = compound: CC(C)N(C[C@H]1O[C@@H](n2cnc3c(N)ncnc32)[C@H](O)[C@@H]1O)[C@H]1C[C@@H](CCc2nc3cc(C(C)(C)C)ccc3[nH]2)C1 [pinometostat]
Procedure, shortened: as §1

[5] = compound: CC1=C(C(CC(=O)N1)C2=CC=C(C=C2)C(F)(F)F)C(=O)NC3=C(C=C4C(=C3)C=NN4)F
Procedure, shortened: as §1

[6] = compound: CC1=C(C2=C(C=C1)C(=O)C3=CC=CC=C3N2CCCN)C
Procedure, shortened: as §1

UniProt Q96T23, sequence (Q96T23 whole entry, looked up): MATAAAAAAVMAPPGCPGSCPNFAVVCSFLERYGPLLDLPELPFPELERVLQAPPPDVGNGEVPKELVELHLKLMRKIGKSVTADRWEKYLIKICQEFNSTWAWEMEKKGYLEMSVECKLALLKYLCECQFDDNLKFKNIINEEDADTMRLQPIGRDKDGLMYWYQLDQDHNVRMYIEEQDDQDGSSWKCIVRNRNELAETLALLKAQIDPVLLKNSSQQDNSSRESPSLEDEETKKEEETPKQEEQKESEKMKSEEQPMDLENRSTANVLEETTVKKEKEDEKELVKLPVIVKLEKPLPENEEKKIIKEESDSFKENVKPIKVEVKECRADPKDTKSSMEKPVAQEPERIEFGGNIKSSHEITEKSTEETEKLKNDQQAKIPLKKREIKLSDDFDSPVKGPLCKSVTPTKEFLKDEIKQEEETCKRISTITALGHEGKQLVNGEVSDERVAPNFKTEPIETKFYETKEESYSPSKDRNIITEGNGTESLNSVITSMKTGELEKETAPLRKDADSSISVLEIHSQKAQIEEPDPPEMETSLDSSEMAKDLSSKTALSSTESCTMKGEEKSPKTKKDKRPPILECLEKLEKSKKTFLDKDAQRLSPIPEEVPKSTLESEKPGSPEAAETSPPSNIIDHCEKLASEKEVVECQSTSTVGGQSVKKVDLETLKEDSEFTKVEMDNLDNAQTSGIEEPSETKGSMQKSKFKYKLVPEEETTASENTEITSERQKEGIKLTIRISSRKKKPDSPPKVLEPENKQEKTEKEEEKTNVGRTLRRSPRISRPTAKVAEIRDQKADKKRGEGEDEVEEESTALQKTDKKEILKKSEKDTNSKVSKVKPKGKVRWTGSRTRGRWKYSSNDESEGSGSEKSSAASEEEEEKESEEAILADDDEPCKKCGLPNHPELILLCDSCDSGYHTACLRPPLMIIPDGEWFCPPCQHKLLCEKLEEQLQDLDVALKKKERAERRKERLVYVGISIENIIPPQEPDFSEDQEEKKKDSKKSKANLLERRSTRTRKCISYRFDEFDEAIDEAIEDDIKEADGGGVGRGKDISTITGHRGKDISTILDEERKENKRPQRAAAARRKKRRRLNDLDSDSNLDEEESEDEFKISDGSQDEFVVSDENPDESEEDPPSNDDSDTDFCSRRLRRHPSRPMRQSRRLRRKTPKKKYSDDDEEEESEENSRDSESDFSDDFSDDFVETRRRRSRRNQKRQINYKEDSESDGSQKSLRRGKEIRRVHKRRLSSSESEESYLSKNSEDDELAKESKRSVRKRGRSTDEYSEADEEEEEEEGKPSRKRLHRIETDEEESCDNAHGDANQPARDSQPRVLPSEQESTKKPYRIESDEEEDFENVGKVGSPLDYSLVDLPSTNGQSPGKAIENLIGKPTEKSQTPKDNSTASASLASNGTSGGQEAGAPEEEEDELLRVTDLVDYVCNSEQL
UniProt Q8NBN7, sequence (Q8NBN7 whole entry, looked up): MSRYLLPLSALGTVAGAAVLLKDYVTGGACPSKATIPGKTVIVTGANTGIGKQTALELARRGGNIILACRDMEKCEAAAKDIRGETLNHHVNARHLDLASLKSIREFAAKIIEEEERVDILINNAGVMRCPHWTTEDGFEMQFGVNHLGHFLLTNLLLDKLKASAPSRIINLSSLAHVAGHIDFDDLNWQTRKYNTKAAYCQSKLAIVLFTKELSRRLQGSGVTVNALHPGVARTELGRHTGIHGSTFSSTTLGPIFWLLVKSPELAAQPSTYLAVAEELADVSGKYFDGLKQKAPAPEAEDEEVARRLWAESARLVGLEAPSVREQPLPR
UniProt Q9BXP2, sequence (Q9BXP2 whole entry, looked up): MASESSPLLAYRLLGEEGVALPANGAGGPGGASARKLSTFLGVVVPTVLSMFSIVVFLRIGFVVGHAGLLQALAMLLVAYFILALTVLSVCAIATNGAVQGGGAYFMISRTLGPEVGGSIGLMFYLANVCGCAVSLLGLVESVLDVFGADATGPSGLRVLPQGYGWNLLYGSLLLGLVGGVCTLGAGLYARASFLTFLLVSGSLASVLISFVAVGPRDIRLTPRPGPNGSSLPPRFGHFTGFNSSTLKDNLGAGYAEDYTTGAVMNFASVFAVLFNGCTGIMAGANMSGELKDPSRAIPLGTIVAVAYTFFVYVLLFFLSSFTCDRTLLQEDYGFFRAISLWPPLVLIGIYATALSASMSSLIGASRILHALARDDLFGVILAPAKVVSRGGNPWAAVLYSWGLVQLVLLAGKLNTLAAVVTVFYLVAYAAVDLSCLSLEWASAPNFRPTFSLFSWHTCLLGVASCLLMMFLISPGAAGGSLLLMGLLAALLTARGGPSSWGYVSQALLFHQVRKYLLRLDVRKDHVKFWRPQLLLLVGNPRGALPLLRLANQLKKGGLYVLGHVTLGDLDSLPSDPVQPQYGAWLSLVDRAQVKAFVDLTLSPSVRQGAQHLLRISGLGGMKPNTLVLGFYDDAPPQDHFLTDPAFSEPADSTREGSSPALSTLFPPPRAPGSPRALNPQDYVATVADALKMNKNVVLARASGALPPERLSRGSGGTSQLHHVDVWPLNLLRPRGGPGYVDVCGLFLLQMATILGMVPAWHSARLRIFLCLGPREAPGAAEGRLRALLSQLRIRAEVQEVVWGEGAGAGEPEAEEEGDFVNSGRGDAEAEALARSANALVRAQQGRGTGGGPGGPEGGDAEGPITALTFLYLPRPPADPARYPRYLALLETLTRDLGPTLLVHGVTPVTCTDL
UniProt Q9NW64, sequence (Q9NW64 whole entry, looked up): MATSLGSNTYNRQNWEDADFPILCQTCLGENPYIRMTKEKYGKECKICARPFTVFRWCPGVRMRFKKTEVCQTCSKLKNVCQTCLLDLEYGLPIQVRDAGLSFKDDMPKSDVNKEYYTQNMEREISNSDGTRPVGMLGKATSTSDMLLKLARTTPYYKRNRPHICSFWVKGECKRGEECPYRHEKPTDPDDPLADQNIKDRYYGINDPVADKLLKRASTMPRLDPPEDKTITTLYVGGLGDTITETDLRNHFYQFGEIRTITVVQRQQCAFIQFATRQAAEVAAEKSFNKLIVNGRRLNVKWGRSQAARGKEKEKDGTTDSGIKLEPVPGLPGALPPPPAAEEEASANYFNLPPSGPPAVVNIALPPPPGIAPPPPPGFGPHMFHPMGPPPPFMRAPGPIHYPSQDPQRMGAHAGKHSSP
UniProt Q9UBS8, sequence (Q9UBS8 whole entry, looked up): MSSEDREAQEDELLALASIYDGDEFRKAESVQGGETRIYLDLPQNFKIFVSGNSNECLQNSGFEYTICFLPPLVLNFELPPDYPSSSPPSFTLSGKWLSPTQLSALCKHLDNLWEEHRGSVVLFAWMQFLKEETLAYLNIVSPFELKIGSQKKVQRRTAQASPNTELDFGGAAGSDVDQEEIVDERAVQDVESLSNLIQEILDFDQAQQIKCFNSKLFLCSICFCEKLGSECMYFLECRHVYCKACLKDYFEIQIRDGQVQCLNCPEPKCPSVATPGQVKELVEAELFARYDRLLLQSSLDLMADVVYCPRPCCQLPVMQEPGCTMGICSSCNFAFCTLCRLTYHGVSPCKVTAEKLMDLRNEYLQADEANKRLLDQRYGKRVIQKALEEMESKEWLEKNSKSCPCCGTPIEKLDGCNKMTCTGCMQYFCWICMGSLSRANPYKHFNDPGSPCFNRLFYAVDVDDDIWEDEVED
UniProt Q96IZ7, sequence (Q96IZ7 whole entry, looked up): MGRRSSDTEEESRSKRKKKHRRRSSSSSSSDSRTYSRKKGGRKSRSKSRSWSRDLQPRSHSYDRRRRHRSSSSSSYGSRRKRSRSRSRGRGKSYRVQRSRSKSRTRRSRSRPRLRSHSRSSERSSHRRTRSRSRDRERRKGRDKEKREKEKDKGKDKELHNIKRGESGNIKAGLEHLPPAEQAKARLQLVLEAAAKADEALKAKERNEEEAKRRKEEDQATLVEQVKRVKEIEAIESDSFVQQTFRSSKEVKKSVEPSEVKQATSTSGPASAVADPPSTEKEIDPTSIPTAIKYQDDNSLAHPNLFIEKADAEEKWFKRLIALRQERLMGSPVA
UniProt Q9GZR1, sequence (Q9GZR1 whole entry, looked up): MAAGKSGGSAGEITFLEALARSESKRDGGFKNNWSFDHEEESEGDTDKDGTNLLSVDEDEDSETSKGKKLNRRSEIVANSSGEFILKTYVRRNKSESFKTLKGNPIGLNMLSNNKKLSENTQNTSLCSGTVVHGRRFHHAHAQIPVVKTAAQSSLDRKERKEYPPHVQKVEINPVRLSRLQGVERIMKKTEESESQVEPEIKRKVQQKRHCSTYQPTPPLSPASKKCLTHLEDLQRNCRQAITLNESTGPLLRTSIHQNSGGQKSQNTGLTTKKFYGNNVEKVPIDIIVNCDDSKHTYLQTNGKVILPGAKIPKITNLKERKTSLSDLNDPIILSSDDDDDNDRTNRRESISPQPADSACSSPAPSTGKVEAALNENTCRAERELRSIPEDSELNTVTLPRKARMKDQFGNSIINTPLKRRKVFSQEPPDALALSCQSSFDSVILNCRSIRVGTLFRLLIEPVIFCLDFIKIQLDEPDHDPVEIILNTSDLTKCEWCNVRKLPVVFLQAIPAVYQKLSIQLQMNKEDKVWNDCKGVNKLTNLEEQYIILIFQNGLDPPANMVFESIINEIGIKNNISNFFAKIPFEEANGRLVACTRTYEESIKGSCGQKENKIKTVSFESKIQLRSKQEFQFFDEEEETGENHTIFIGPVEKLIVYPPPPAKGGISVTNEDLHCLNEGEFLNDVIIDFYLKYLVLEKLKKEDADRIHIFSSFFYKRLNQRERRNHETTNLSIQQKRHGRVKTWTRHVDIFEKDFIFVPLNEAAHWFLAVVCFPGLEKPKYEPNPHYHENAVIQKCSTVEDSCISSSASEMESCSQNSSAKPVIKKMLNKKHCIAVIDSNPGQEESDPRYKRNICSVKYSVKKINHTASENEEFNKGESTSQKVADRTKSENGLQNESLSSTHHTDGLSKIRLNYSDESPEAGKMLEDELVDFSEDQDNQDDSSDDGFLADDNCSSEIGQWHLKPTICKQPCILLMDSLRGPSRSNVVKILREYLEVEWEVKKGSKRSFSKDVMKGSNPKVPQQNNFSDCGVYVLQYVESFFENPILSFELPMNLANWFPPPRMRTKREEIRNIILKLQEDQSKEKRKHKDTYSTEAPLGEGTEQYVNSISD

Row | Target | log2 fold change (IRAK-1-4 Inhibitor I) | log2 fold change (ibrutinib) | log2 fold change [1] | log2 fold change (ralimetinib) | log2 fold change [2] | log2 fold change [3] | log2 fold change [4] | log2 fold change (pinometostat) | log2 fold change [5] | log2 fold change [6]
1 | SAMSN1 isoform 3 (UniProt Q9NSI8) | 0.028 | -0.021 | -0.125 | -0.016 | -0.034 | -0.095 | 0.041 | 0.014 | 0.023 | 0.008
2 | RTN4IP1 (UniProt Q8WWV3) | -0.036 | 0.214 | -0.326 | 0.034 | -0.046 | 0.063 | -0.009 | 0.02 | -0.039 | 0.14
3 | RBM39 (UniProt Q14498) | -0.193 | 0 | -0.497 (active) | 0.044 | -0.028 | -0.267 | 0.043 | 0.042 | -0.022 | 0.104
4 | RSL1D1 (UniProt O76021) | -0.071 | -0.011 | 0.22 | 0.105 | 0.212 | 0.538 | 0.076 | 0.393 | -0.072 | -0.299
5 | SLC12A9 (UniProt Q9BXP2) | 0.112 | -0.001 | 0.016 | -0.106 | -0.012 | -0.165 | 0.033 | -0.018 | 0.028 | 0.056
6 | RB1CC1 (UniProt Q8TDY2) | 0.092 | 0.094 | 0.045 | 0.089 | -0.11 | 0.045 | 0.03 | -0.023 | -0.015 | 0.041
7 | RPS25 (UniProt P62851) | -0.08 | 0.01 | 0.069 | 0.073 | 0.033 | -0.028 | 0.054 | 0.184 | 0.006 | -0.533 (active)
8 | RAB3IL1 (UniProt Q8TBN0) | 0.018 | -0.009 | 0.018 | 0.064 | -0.036 | -0.014 | 0.057 | -0.029 | -0.004 | 0.037
9 | RBM48 isoform 2 (UniProt Q5RL73) | 0.15 | 0.051 | -0.018 | 0.004 | 0.004 | 0.156 | -0.301 | 0.068 | -0.099 | -0.151
10 | RAD51 (UniProt Q06609) | 0.017 | 0.013 | -0.061 | -0.074 | -0.059 | -0.016 | 0.048 | -0.024 | 0.05 | 0.102
11 | RIOK2 (UniProt Q9BVS4) | -0.061 | 0.013 | 0.465 (active) | 0.119 | 0 | -0.014 | 0.084 | 0.132 | -0.014 | -0.068
12 | RPTOR (UniProt Q8N122) | 0 | 0.051 | -0.145 | -0.022 | -0.129 | -0.187 | -0.011 | -0.012 | -0.03 | 0.009
13 | SLBP (UniProt Q14493) | -0.123 | -0.162 | -0.38 (active) | -0.068 | -0.09 | -0.206 | 0.162 | -0.034 | 0.098 | -0.126
14 | RSRC1 (UniProt Q96IZ7) | -0.062 | 0.034 | -0.178 | -0.01 | 0.056 | -0.071 | 0.009 | -0.017 | -0.012 | 0.047
15 | SAFB2 (UniProt Q14151) | -0.065 | -0.012 | 0.026 | 0.037 | 0.165 | 0.042 | 0.049 | 0.05 | 0.018 | -0.074
16 | RDH13 (UniProt Q8NBN7) | 0.012 | 0.03 | -0.054 | -0.031 | -0.061 | -0.184 | -0.029 | -0.057 | -0.051 | 0.111
17 | SEC23IP (UniProt Q9Y6Y8) | -0.007 | -0.023 | -0.048 | -0.004 | -0.119 | -0.252 (active) | 0.006 | 0.032 | 0.059 | -0.011
18 | RAB3GAP2 (UniProt Q9H2M9) | -0.079 | -0.016 | -0.031 | 0.03 | 0 | -0.26 (active) | 0.026 | 0.115 | 0.004 | -0.016
19 | RNF14 (UniProt Q9UBS8) | 0.019 | 0.006 | 0.011 | -0.008 | -0.035 | -0.039 | 0.014 | -0.075 | 0.006 | -0.05
20 | RPS4X (UniProt P62701) | -0.129 | 0.025 | 0.126 | 0.106 | 0.003 | -0.025 | 0.074 | 0.273 | 0.048 | -0.679 (active)
21 | RAB33B (UniProt Q9H082) | 0.072 | 0.016 | -0.019 | -0.092 | 0.027 | 0.113 | 0.112 | -0.015 | -0.011 | -0.002
22 | RBM22 (UniProt Q9NW64) | 0.014 | -0.032 | 0.029 | 0.048 | 0.071 | 0.068 | 0.104 | 0.015 | 0.041 | 0.124
23 | SENP6 (UniProt Q9GZR1) | 0.005 | -0.018 | -0.063 | -0.031 | -0.058 | 0.094 | 0.043 | 0.004 | -0.028 | 0.057
24 | SEH1L isoform 1 (UniProt Q96EE3) | 0.028 | -0.021 | -0.056 | -0.014 | 0.03 | -0.019 | -0.026 | 0.011 | 0.039 | 0
25 | SIDT2 isoform 2 (UniProt Q8NBJ9) | -0.017 | 0.123 | -0.039 | -0.143 | -0.021 | -0.353 (active) | 0 | 0.271 | 0.009 | 0.005
26 | RAB5IF isoform 5 (UniProt Q9BUV8) | -0.082 | 0.031 | 0.048 | 0.3 | 0.021 | -0.187 | -0.143 | -0.105 | -0.12 | -0.036
27 | RRAGC (UniProt Q9HB90) | 0.033 | -0.009 | -0.057 | -0.056 | 0.004 | -0.18 | 0.068 | -0.008 | 0.024 | 0.034
28 | SDHC (UniProt Q99643) | 0.095 | 0.004 | 0.025 | -0.055 | -0.185 | 0.012 | -0.286 | -0.086 | 0.193 | 0.108
29 | RSF1 (UniProt Q96T23) | -0.188 | -0.054 | 0.043 | 0.019 | -0.175 | -0.114 | -0.058 | -0.123 | 0.028 | -1.48 (active)

— the supplement of paper PMC10849652
